Experiment [1] is described as follows: qHTS assay to identify small molecule agonists of the androgen receptor (AR) signaling pathway in the presence of an antagonist - cell viability counter screen (AID 1259379). Also: nearly all actives have a fitted effect of over 25% in size. Also: potency is read from the fitted curve at half-maximal effect. The gist of the method:
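Counter screen for cell viability run in parallel with the AR agonist-mode luciferase assay. MDA-kb2 cells were co-treated with nilutamide (3.0uM final) and compounds, then incubated 16 hr at 37C, and CellTiter-Fluor fluorescence was measured.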
(In qHTS, concentration-response curves come from the screen itself.)

A short description of experiment [2]: qHTS assay to identify small molecule agonists of the estrogen receptor beta (ER-beta) signaling pathway - cell viability counter screen (AID 1259380). Also: nearly all actives have a fitted effect of over 30% in size. Also: potency is read from the fitted curve at half-maximal effect. The gist of the method: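 In this qHTS counter screen, HEK293T cells carrying an ER-beta/UAS beta-lactamase reporter, grown in 2% charcoal-stripped FBS, received compound for 16 hr; ATP-based CellTiter-Glo luminescence was then read after 30 min at room temperature.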

Experiment [3] deals with Androgen receptor (Homo sapiens) (UniProt P10275). The experiment is described as follows: qHTS assay to identify small molecule agonists of the androgen receptor (AR) signaling pathway in the presence of an antagonist (AID 1259381; calls by dose curve; also: nearly all actives have a fitted effect of over 15% in size). The gist of the method:
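AR antagonist background: nilutamide 3.0uM final. Cell line: MDA-kb2, MMTV-driven luciferase, responsive to both AR and GR. Exposure 16hr, 37C, no CO2; ONE-Glo luminescence.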

Experiment [4] deals with Estrogen receptor (Homo sapiens) (UniProt P03372). The experiment in a line: qHTS assay to identify small molecule agonists of the estrogen receptor alpha (ER-alpha) signaling pathway in the presence of an antagonist (AID 1259383; calls by dose curve; also: top concentration of the series differs between compounds; nearly all actives have a fitted effect of over 15% in size). In a few lines:
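ER-alpha agonism measured under antagonist challenge: 10.0nM ICI-182,780 (final) plus compound, 15 concentrations, 22hr, VM7Luc4E2 ERE-luciferase cells. Read by luminescence.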

A short description of experiment [5]: qHTS assay to identify small molecule agonists or antagonists of the thyroid stimulating hormone receptor (TSHR) signaling pathway - wild type cell line counter screen (AID 1259384; calls by dose curve). The gist of the method: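 Wild-type Hek293 cells, 800/well, 18 h at 37C, then compound with Ro20-1724 for 30 min RT. cAMP by HTRF (cAMP-d2/anti-cAMP cryptate), 1 h RT, fluorescence read. 15 concentrations, triplicates.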

Experiment [6] is described as follows: qHTS assay to identify small molecule agonists of the estrogen receptor alpha (ER-alpha) signaling pathway in the presence of an antagonist - cell viability counter screen (AID 1259386).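 Also: cells exposed to compounds for 22 h at 37 °C before the viability read; nearly all actives have a fitted effect of over 30% in size.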 Also: potency is read from the fitted curve at half-maximal effect. In a few lines: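 Steps: 5-day stripped-FBS culture; seed and incubate 24hr; add ICI-182,780 (10.0nM final); pin 15-point compound titration; incubate 22hr at 37C; add CellTiter-Fluor at 21hr; read fluorescence.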

A short description of experiment [7]: qHTS assay to identify small molecule antagonists of the progesterone receptor (PR) signaling pathway - cell viability counter screen (AID 1346798). Also: nearly all actives have a fitted effect of over 50% in size. Also: potency is read from the fitted curve at half-maximal effect. In a few lines: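 Counter screen for cytotoxicity: viability of PR-UAS-bla HEK293T cells was measured with CellTiter-Glo luminescence following 16 hr compound exposure in the presence of R5020.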
Experiment [8] in a line: qHTS assay to identify small molecule agonists of the progesterone receptor (PR) signaling pathway - cell viability counter screen (AID 1346799; calls by dose curve; also: nearly all actives have a fitted effect of over 45% in size; also: potency is read from the fitted curve at half-maximal effect). The gist of the method: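 Cells (PR-UAS-bla HEK293T) are plated at 3,000/well in 2% charcoal-stripped FBS medium, rested 6 hr, dosed and incubated 16 hr at 37C. CellTiter-Glo is then added and luminescence measured after 30 min at room temperature.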

The nature of experiment [9]: qHTS assay to identify small molecule agonists of the TGF-beta/Smad signaling pathway - cell viability counter screen (AID 1346829). Also: nearly all actives have a fitted effect of over 45% in size. Also: potency is read from the fitted curve at half-maximal effect. In a few lines: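 Compound-treated SBE-bla HEK 293T cells (5 hr, 37 C) were assessed for viability with CellTiter-Glo in parallel with the reporter read.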
Experiment [10] addresses Thyrotropin-releasing hormone receptor (Homo sapiens) (UniProt P34981). The experiment in a line: qHTS assay to identify small molecule agonists of the thyrotropin-releasing hormone receptor (TRHR) signaling pathway (AID 1346891; calls by dose curve;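 also: HEK293 cells expressing TRHR with calcium dye readout; series mostly up to about 58 µM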). The gist of the method:
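Cells: TRHR-Hek293, seeded and incubated 18 h. Dye loading: 2 h at 37 °C. Compound added from DMSO stock by pin tool. Read-out: kinetic calcium fluorescence over 3 min.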

Experiment [11] in a line: Human pregnane X receptor (PXR) small molecule agonists, qHTS cell viability counter screen (AID 1346977). Also: nearly all actives have a fitted effect of over 50% in size. Also: potency is read from the fitted curve at half-maximal effect. The gist of the method:
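Cytotoxicity counter screen run in the same wells as the PXR luciferase assay, using PXR-Luc HepG2 cells in charcoal-stripped serum medium. Viability: CellTiter-Fluor fluorescence after 24hr compound treatment.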

The nature of experiment [12]: Caspase-3/7 induction in HepG2 cells by small molecules, qHTS assay (AID 1346978). Also: nearly all actives have a fitted effect of over 15% in size. Also: potency is read from the fitted curve at half-maximal effect. The gist of the method:
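Wild-type HepG2 cells, 2,000/well, settled 5 hr at 37 C and 5% CO2, then compound-treated for 17 hr; caspase-3/7 activity read by luminescent Caspase-Glo 3/7 after 30 min at room temperature.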

A short description of experiment [13]: qHTS assay to identify small molecule antagonists of the estrogen receptor beta (ER-beta) signaling pathway - cell viability counter screen (AID 1259382). Also: nearly all actives have a fitted effect of over 55% in size. Also: potency is read from the fitted curve at half-maximal effect. In a few lines:
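HEK293T ER-beta-UAS-bla, 2% charcoal-stripped FBS; compounds + 1nM E2 16 hr 37C; CellTiter-Glo luminescence, 30 min RT.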

Experiment [14] deals with Thyrotropin receptor (Homo sapiens) (UniProt P16473). The experiment is described as follows: qHTS assay to identify small molecule antagonists of the thyroid stimulating hormone receptor (TSHR) signaling pathway (AID 1259385; calls by dose curve; also: nearly all actives have a fitted effect of over 20% in size). The gist of the method: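 TSHR-HEK293 cells (800/well) plated 18 h, then compounds with Ro20-1724 and TSH at 1.5 ng/mL final, 30 min at room temperature. cAMP quantified by HTRF (cAMP-d2/anti-cAMP-cryptate, 1 h); 15 concentrations in triplicate.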
Sequence of Thyrotropin receptor (Homo sapiens) (P16473 whole entry, looked up): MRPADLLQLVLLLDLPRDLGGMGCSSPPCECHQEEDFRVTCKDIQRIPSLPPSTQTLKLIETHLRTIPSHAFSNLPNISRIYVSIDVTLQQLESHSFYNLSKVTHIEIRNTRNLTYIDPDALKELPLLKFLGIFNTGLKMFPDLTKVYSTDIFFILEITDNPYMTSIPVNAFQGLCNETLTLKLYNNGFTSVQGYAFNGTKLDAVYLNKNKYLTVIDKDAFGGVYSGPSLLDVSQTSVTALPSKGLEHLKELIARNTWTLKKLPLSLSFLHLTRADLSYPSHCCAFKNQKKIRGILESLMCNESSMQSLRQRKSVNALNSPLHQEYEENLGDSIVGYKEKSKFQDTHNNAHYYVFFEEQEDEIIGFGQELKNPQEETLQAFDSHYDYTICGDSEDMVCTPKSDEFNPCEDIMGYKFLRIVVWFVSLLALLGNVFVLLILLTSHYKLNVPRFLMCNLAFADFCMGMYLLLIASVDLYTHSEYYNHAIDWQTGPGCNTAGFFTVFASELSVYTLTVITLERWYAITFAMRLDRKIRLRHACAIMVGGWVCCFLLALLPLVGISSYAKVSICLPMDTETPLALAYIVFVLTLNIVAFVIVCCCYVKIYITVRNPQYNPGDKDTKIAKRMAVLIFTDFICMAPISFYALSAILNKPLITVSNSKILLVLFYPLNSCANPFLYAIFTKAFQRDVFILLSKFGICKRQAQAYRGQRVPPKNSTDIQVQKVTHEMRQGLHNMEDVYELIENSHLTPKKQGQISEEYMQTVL

Experiment [15] addresses Progesterone receptor (Homo sapiens) (UniProt P06401). The experiment is described as follows: qHTS assay to identify small molecule agonists of the progesterone receptor (PR) signaling pathway (AID 1346784; calls by dose curve; also: nearly all actives have a fitted effect of over 30% in size). In a few lines: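 Cells (PR-UAS-bla HEK 293T, GripTite) were plated in assay medium containing 2% charcoal-stripped FBS and incubated 6 hr. Test compounds in DMSO were added for 16 hr at 37C. FRET substrate was then loaded for 2 hr at room temperature before fluorescence reading.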

Experiment [16] can be described thus: qHTS assay to identify small molecule antagonists of the TGF-beta/Smad signaling pathway - cell viability counter screen (AID 1346824). Also: nearly all actives have a fitted effect of over 50% in size. In a few lines:
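SBE-bla HEK 293T cells, incubated overnight, then compound plus 0.25 ng/mL TGF-beta1 (stock added) for 5 hr at 37 C. Viability was read in the same wells by CellTiter-Glo luminescence after 30 min at room temperature.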

Experiment [17] can be described thus: qHTS assay to identify small molecule agonists of the TGF-beta/Smad signaling pathway (AID 1346859; active = well fitted activation curve with a large enough effect in the signal ratio in the repeat runs, not every such curve was filed as active; the % refers to the signal ratio; also: series mostly up to about 77 µM). In a few lines: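 Reporter line: HEK 293T with stably integrated SBE-controlled beta-lactamase. Compound exposure lasts 5 hr at 37 C and 5% CO2; substrate loading follows for 2 hr at room temperature, with emission read at 460 and 530 nm.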
Experiment [18] concerns the target Thyrotropin-releasing hormone receptor (Homo sapiens) (UniProt P34981). The experiment is described as follows: qHTS assay to identify small molecule antagonists of the thyrotropin-releasing hormone receptor (TRHR) signaling pathway (AID 1346877; active = well fitted inhibition curve with a large enough effect in the repeat runs, not every such curve was filed as active; also: series mostly up to about 51 µM). The gist of the method:
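Human TRHR in HEK293 cells; inhibition of the intracellular calcium rise triggered by 1 nM TRH was followed by fluorescence over 3 min. Compounds were run at 15 concentrations, three replicates each.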

For experiment [19], the target named is Progesterone receptor (Homo sapiens) (UniProt P06401). The experiment in a line: qHTS assay to identify small molecule antagonists of the progesterone receptor (PR) signaling pathway (AID 1346795; active = well fitted inhibition curve with a large enough effect in the signal ratio in the repeat runs, not every such curve was filed as active; the % refers to the signal ratio; also: potency is read from the fitted curve at half-maximal effect). The gist of the method: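 Antagonist mode: compounds tested against 1 nM (final) promegestone stimulation in HEK293T cells expressing PR-UAS-bla reporter, 16 hr at 37C, 5% CO2; beta-lactamase activity detected via B/G FRET substrate after 2 hr at room temperature.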
Sequence of Progesterone receptor (Homo sapiens) (P06401 whole entry, looked up): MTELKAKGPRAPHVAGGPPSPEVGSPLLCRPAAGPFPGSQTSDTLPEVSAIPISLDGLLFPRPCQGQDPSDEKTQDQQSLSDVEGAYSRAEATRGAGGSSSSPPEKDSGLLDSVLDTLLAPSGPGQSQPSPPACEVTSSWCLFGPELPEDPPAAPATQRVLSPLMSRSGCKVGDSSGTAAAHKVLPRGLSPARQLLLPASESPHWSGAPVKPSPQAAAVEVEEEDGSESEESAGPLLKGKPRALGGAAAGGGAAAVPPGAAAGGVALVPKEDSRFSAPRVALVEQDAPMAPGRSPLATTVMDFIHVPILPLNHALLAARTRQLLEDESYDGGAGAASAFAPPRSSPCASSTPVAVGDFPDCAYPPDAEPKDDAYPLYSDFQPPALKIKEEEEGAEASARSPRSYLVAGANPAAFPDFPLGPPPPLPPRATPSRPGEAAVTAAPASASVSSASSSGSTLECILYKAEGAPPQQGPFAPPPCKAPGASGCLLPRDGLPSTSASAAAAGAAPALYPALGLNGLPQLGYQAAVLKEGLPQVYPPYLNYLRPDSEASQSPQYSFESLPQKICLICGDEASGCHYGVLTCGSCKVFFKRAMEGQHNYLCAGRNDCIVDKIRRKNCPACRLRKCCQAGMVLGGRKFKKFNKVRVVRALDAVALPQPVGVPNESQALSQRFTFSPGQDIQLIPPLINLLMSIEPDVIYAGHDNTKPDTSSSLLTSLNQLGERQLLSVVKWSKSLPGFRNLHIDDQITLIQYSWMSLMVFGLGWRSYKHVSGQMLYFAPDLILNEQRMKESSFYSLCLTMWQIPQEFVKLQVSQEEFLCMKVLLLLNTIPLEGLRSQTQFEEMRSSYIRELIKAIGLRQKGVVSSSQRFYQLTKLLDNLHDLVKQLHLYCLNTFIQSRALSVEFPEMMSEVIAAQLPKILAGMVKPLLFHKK

Values joined by “and” are separate entries in the source; they are usually repeats but may differ in a detail not shown here. Identical values can stand only once. Results filed as inconclusive are left out. Active and inactive are the calls of the source. Unless noted, calls follow the shape of the dose curve; as a rule, active = well fitted curve in the direction sought with a large enough effect in the repeat runs; inconclusive = weak or mixed curves; inactive = no such curve, though single readings can be large; an effect the other way counts as inactive or inconclusive.

Potency and outcome data for eight molecules are collected here from PubChem BioAssay (Tox21).

Sequence of Thyrotropin-releasing hormone receptor (Homo sapiens) (P34981 whole entry, looked up): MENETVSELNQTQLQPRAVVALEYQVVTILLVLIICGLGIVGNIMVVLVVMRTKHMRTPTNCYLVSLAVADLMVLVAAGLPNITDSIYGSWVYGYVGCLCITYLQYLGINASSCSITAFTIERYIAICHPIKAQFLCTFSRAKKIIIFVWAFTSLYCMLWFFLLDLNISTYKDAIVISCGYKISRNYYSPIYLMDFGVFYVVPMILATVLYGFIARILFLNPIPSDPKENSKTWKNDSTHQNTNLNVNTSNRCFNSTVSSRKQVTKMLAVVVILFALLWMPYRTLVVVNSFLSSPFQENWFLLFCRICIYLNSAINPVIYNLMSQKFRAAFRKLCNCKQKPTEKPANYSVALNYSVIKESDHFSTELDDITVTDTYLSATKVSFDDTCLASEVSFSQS
Sequence of Estrogen receptor (Homo sapiens) (P03372 whole entry, looked up): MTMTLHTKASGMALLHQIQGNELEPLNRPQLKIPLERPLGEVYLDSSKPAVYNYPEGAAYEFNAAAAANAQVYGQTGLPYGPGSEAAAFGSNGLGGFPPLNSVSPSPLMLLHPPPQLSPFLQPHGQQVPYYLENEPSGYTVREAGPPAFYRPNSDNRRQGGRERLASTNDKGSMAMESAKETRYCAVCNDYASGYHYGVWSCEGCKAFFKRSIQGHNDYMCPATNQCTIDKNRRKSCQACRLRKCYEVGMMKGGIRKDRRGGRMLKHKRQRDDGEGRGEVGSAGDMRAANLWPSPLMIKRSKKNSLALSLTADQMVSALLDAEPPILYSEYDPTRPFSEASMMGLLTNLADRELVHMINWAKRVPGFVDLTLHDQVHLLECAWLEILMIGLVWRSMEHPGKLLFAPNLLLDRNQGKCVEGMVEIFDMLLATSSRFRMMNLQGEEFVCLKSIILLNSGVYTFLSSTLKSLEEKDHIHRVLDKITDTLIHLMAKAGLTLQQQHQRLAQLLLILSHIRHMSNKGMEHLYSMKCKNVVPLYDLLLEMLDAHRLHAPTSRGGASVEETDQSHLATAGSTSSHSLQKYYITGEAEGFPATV
Sequence of Androgen receptor (Homo sapiens) (P10275 whole entry, looked up): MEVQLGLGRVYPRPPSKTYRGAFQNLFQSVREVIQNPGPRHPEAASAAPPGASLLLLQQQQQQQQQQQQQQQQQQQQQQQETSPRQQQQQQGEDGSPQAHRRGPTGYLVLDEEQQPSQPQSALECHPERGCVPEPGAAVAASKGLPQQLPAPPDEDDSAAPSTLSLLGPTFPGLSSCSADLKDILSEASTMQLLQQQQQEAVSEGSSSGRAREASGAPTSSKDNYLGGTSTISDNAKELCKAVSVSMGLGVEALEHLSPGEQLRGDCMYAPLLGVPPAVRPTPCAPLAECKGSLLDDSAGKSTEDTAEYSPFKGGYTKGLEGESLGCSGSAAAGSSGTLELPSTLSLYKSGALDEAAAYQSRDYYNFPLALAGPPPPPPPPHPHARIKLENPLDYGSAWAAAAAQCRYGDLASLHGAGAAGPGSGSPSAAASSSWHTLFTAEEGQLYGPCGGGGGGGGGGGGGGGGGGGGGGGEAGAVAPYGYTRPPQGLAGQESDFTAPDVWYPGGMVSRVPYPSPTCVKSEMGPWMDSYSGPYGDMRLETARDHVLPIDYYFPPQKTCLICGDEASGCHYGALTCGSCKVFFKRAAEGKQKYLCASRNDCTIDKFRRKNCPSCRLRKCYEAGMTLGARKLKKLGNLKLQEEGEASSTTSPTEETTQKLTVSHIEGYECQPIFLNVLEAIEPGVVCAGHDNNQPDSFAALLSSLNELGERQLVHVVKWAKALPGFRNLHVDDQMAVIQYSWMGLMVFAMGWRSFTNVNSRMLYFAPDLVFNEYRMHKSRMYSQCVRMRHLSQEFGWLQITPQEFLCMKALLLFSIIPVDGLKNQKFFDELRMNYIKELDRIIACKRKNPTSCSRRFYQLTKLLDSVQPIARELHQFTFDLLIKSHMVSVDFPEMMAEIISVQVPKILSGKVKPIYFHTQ

As for `C=CC(=O)OCC(COC(=O)C=C)(COC(=O)C=C)COC(=O)C=C`, the Potency in [1] is 12.2 µM (active); in experiment [2], 7.7 µM (active); in experiment [6], 13.7 µM (active); in [7], 17.2 µM (active); in experiment [8], 19.3 µM (active); in experiment [9], 49 µM (active). The Potency in [11] is 12.2 µM (active); in experiment [12], 15.4 µM (active). Besides, the Potency result in [3], in [4] and in experiment [10] was “inactive” each time. Moreover, the call in [5] was inactive.

Regarding `CN(CCCC(O)c1cccnc1)N=O` (stereo not given), the Potency result in experiment [1], in experiment [2], in experiment [3], in [13], in [4] and in [14] was “inactive” throughout. The Potency entry in experiment [6], in [15], in experiment [7], in [8], in [16] and in [9] was “inactive” in each case. The Potency result in [18], in experiment [10], in experiment [11] and in [12] was “inactive” in each case. Besides, the result in [17] was inactive.

Turning to `CN(CCCC(=O)c1cccnc1)N=O`, the Potency entry in [1], in [2], in experiment [3], in experiment [13], in experiment [4] and in experiment [14] was “inactive” in each case. The Potency entry in experiment [6], in [15], in [19], in experiment [7], in [8] and in experiment [16] was “inactive” in each case. The Potency entry in experiment [9], in experiment [18], in experiment [10], in experiment [11] and in experiment [12] was “inactive” in each case. Moreover, in [17], the outcome was inactive.

Turning to `N#C/C=C/c1ccccc1`, the Potency result in [1], in experiment [2], in experiment [3], in [13], in experiment [4] and in experiment [6] was “inactive” in each case. Moreover, the Potency entry in experiment [19], in [7], in experiment [8], in [16], in experiment [9] and in [11] was “inactive” in each case. Further, the Potency result in [12] was “inactive”. In experiment [17], the outcome was inactive.

With `CCSC(C)CC1CC(=O)C(/C(CC)=N/OC/C=C/Cl)=C(O)C1` (stereo not given), the Potency entry in experiment [1], in experiment [2], in experiment [3], in experiment [13], in experiment [4] and in [14] was “inactive” throughout. Also, the Potency entry in [6], in experiment [15], in experiment [19], in experiment [7], in experiment [8] and in experiment [16] was “inactive” throughout. In addition, the Potency entry in experiment [9], in experiment [10], in experiment [11] and in [12] was “inactive” in each case. For the same molecule, the outcome in [17] was inactive.

On to `O=C1c2ccccc2C(=O)C1C(=O)C(c1ccccc1)c1ccc(Cl)cc1` (stereo not given), for which the Potency was 27.3 µM (active) in experiment [1], 24.3 µM (active) in experiment [2], 19.3 µM (active) in [19] and 21.7 µM (active) in [11]. Also, the Potency result in experiment [3], in [4], in [7], in experiment [16] and in experiment [12] was “inactive” throughout. Besides, the result in experiment [5] and in experiment [17] was inactive.

Take `Cc1cc(N=Nc2ccccc2C)ccc1N`: the Potency is 30.6 µM (active) and 34.4 µM (active) in experiment [1]; 27.3 µM (active) in [2]; 54.5 µM (active) in experiment [13]; 27.3 µM (active) in experiment [6]; 12.2 µM (active) in experiment [19]; 4.47 µM (active) and 6.86 µM (active) in experiment [11]. Moreover, the Potency in experiment [12] is 1.37 µM (active) and 969 nM (active). Besides, the Potency result in [3], in experiment [15], in [7], in experiment [16], in [9] and in [18] was “inactive” throughout. Further, the Potency result in [10] is “inactive”. The molecule was called inactive in [5] and in [17].

As for `CN(C)CCc1c[nH]c2ccc(O)cc12`, the Potency entry in experiment [1], in experiment [2], in [3], in [13], in experiment [6] and in experiment [15] was “inactive” each time. For the same molecule, the Potency result in experiment [8], in [16], in [9], in experiment [18], in experiment [10] and in [12] was “inactive” in each case. Also, the results for the Potency in experiment [19] and in experiment [7] were 53.2 µM (active) and 42.3 µM (active), respectively. The result in experiment [17] was inactive.
